The nature of test [1]: qHTS profiling for inhibitors of Plasmodium falciparum (3D7) proliferation (AID 743322).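 Further: infected erythrocytes exposed to compound for 72 h before lysis; 100% = DMSO vehicle wells and 0% = 0.29 µM artemisinin.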 The conditions noted are these: P. falciparum 3D7 proliferation; at 28.7 µM (top of the series). In a few lines: (§1)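 Parasite DNA was quantified by SYBR Green I fluorescence (ex 485, em 535 nm) after overnight lysis in saponin/Triton buffer at room temperature. Cultures at 0.3% parasitemia and 2.5% hematocrit were first exposed to compound for 72 h at 37 C; signals were normalised to artemisinin (0.29 uM) and vehicle wells.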

A short description of test [2]: qHTS profiling for inhibitors of Plasmodium falciparum (DD2) proliferation (AID 743323). Conditions: lower = more inhibition; at 28.7 µM (top of the series). In a few lines:
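SYBR Green fluorescence (ex 485, em 535 nm) of lysed cultures gives parasite DNA content; wells normalized to artemisinin (0.29 uM) and DMSO controls. Infected red cells: 0.3% parasitemia, 2.5% hematocrit, 72 h, 37 C.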

Test [3] can be described thus: qHTS profiling of the MIPE4 collection as inhibitors of Plasmodium falciparum (3D7) proliferation (AID 743344).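 Further: scaled between DMSO vehicle wells and 0.29 µM artemisinin as full inhibition.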 Conditions: P. falciparum 3D7 in erythrocytes, SYBR Green DNA fluorescence, 72 h; at 28.5 µM (top of the series) unless noted. In a few lines: as §1
Test [4] is described as follows: qHTS profiling of the MIPE4 collection as inhibitors of Plasmodium falciparum (DD2) proliferation (AID 743345). Conditions: P. falciparum Dd2 in erythrocytes, SYBR Green DNA, 72 h; at 28.5 µM (top of the series) unless noted. In a few lines:
as §1

The nature of test [5]: qHTS profiling of the MIPE4 collection as inhibitors of Plasmodium falciparum (DD2) proliferation (Rep 2) (AID 743346). Conditions: P. falciparum Dd2 in erythrocytes, SYBR Green DNA, 72 h; at 28.5 µM (top of the series) unless noted. In a few lines:
as §1

Test [6] is described as follows: qHTS profiling of the MIPE4 collection as inhibitors of Plasmodium falciparum (HB3) proliferation (AID 743347).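 Further: plate controls were DMSO vehicle wells for no effect and artemisinin wells for full effect.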 The conditions noted are these: P. falciparum HB3 in erythrocytes, SYBR Green DNA, 72 h; at 28.5 µM (top of the series) unless noted. An outline of the steps:
as §1

Test [7] is described as follows: High-throughput drug toxicity screening in the BPDCN cell line Gen2.2 (AID 1224824).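 Further: cells exposed to compounds for 48 h before reading.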 Conditions: Gen2.2 BPDCN cells; at 45.8 µM (top of the series) unless noted. In a few lines: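 Gen2.2 cells, 500 per well in phenol red-free RPMI with 10% FBS, exposed to compounds 48 h at 37 C, 5% CO2; viability by CellTiter-Glo luminescence. Percent activity scaled to DMSO (100%) and 9.2 uM bortezomib final (0%).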

Test [8] in a line: High-throughput drug toxicity screening in the BPDCN cell line Cal-1 (AID 1224825). The conditions noted are these: Cal-1 BPDCN cell viability, qHTS; at 45.8 µM (top of the series) unless noted. In a few lines:
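Viability of the BPDCN line Cal-1 is measured as ATP-based luminescence (CellTiter-Glo) following 48 h incubation with compounds. Percent activity uses DMSO-treated wells as 100% and 9.2 uM bortezomib as 0%.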

Take `CC(NCc1ccc2c(c1)nc(NC(=O)c1ccc(-c3cn[nH]c3)s1)n2CC(C)(C)O)C(C)(C)C` (configuration not stated): the remaining parasite growth % (stronger effect = lower value) in test [1] is -1.9%. In addition, the activity, percent of control in test [2] was -0.339%. In test [3], this molecule showed a parasite growth, % of DMSO control of 5.17%. For the same molecule, the parasite growth remaining, % of DMSO control (lower = more inhibition) in test [4] was found to be 7.07%. The parasite growth, % of control (lower = inhibition) in test [5] is 9.25%. For the same molecule, in test [6], the growth, % of control was 3.84%. For the same molecule, in test [7], the cell viability, % of control (lower = more cytotoxic) turned out to be 2.71%. This molecule also had a viability (% of control) in test [8] of 2.63%.

In the case of `COc1cc(C(C)C)c2c(c1)S(=O)(=O)N(COc1cc(=O)n3cccc(OCCN4CCCCC4)c3n1)C2=O`, the remaining parasite growth % (stronger effect = lower value) in test [1] was determined as 105%. Further, in test [2], the activity, percent of control was determined as 94.1%. The molecule further registered a parasite growth, % of DMSO control in test [3] of 101%. The parasite growth, % of control (lower = inhibition) in test [5] was determined as 114%. In test [6], this molecule yielded a growth, % of control of 107%. For the same molecule, the cell viability, % of control (lower = more cytotoxic) in test [7] worked out at 3.67%. In test [8], this molecule returned a viability (% of control) of 10.9%.

In the case of `Cc1cc(Nc2cc(N3CCN(C)CC3)nc(C=Cc3ccccc3)n2)n[nH]1`, in test [1], the remaining parasite growth % (stronger effect = lower value) stood at 0.147%. Also, the activity, percent of control in test [2] amounted to 3.11%. Moreover, the parasite growth, % of DMSO control in test [3] came out at 5.15% [at 57.5 µM]. In addition, the parasite growth, % of control (lower = inhibition) in test [5] was found to be 8.07% [at 57.5 µM]. Further, the growth, % of control in test [6] stood at 2.5% [at 57.5 µM]. The cell viability, % of control (lower = more cytotoxic) in test [7] amounted to 9.99% [at 92.2 µM]. In addition, in test [8], the viability (% of control) amounted to 3.23% [at 92.2 µM].

In the case of `CN1CCN(c2ccc3nc(-c4c(N)c5c(F)cccc5[nH]c4=O)[nH]c3c2)CC1`, in test [1], the remaining parasite growth % (stronger effect = lower value) is -2.13%. For the same molecule, the activity, percent of control in test [2] was -0.739%. In test [4], this molecule displayed a parasite growth remaining, % of DMSO control (lower = more inhibition) of 6.04%. Further, the cell viability, % of control (lower = more cytotoxic) in test [7] came to 9.8%. In addition, the viability (% of control) in test [8] came to 3.34%.

In the case of `CC(C)(C)c1cnc(CSc2cnc(NC(=O)C3CCNCC3)s2)o1`, in test [1], the remaining parasite growth % (stronger effect = lower value) is 9.96%. In test [2], the activity, percent of control was 6.95%. The molecule also gave a parasite growth, % of DMSO control in test [3] of 11.9%. For the same molecule, the parasite growth, % of control (lower = inhibition) in test [5] was found to be 24.1%. The growth, % of control in test [6] was found to be 12.8%. For the same molecule, the cell viability, % of control (lower = more cytotoxic) in test [7] turned out to be 1.75%. Besides, the viability (% of control) in test [8] came to 1.24%.

With `C[C@]1(CO)CN(c2cc(C(=O)Nc3ccc4c(c3)-c3c(c(C(N)=O)nn3-c3ccc(F)cc3)CC4)c(Cl)cn2)C[C@@]1(C)CO`, the remaining parasite growth % (stronger effect = lower value) in test [1] amounted to 50.5%. Moreover, in test [2], the activity, percent of control turned out to be 56.4%. For the same molecule, the parasite growth, % of DMSO control in test [3] came out at 11.4%. The parasite growth remaining, % of DMSO control (lower = more inhibition) in test [4] was determined as 17.1%. Further, in test [5], the parasite growth, % of control (lower = inhibition) was found to be 38.3%. Also, the growth, % of control in test [6] was 9.48%. Further, the cell viability, % of control (lower = more cytotoxic) in test [7] turned out to be 27.2%. This molecule also registered a viability (% of control) in test [8] of 6.89%.

Take `O=C(C=Cc1cccnc1)NCCCCC1CCN(C(=O)c2ccccc2)CC1`: the remaining parasite growth % (stronger effect = lower value) in test [1] amounted to 81.9%. In addition, the activity, percent of control in test [2] was found to be 85.9%. Besides, the parasite growth, % of DMSO control in test [3] was 50.2%. In test [4], this molecule had a parasite growth remaining, % of DMSO control (lower = more inhibition) of 93.7%. This molecule also had a growth, % of control in test [6] of 42%. For the same molecule, the cell viability, % of control (lower = more cytotoxic) in test [7] was found to be 48%. This molecule returned a viability (% of control) in test [8] of 4.19%.

Consider `O=C(O)c1ccc2cc(-c3ccc(O)c(C45CC6CC(CC(C6)C4)C5)c3)ccc2c1`, for which, in test [1], the remaining parasite growth % (stronger effect = lower value) is 5.44%. Also, in test [2], the activity, percent of control turned out to be 10.6%. The molecule further yielded a parasite growth, % of DMSO control in test [3] of 13.5%. The molecule further displayed a parasite growth remaining, % of DMSO control (lower = more inhibition) in test [4] of 40%. In addition, the parasite growth, % of control (lower = inhibition) in test [5] is 25.3%. This molecule also showed a growth, % of control in test [6] of 11.7%. For the same molecule, the cell viability, % of control (lower = more cytotoxic) in test [7] was found to be 30.9%. The molecule further came in with a viability (% of control) in test [8] of 7.6%.

As for `CC1(O)CC(c2nc(-c3ccc4ccc(-c5ccccc5)nc4c3)c3c(N)nccn23)C1` (configuration not stated), the remaining parasite growth % (stronger effect = lower value) in test [1] stood at 0.533%. For the same molecule, in test [2], the activity, percent of control came to 2.21%. In test [3], this molecule gave a parasite growth, % of DMSO control of 9.23%. This molecule also had a parasite growth remaining, % of DMSO control (lower = more inhibition) in test [4] of 19%. Besides, in test [6], the growth, % of control turned out to be 5.32%. Moreover, the cell viability, % of control (lower = more cytotoxic) in test [7] amounted to 117%. In test [8], this molecule showed a viability (% of control) of 8.23%.

Take `COc1cc(=C2C=c3ccccc3=N2)[nH]c1=Cc1[nH]c(C)cc1C`: the remaining parasite growth % (stronger effect = lower value) in test [1] turned out to be 2.05%. Moreover, the activity, percent of control in test [2] amounted to 1.12%. The molecule also came in with a parasite growth, % of DMSO control in test [3] of 4.63%. Moreover, the parasite growth remaining, % of DMSO control (lower = more inhibition) in test [4] was found to be 7.38%. The parasite growth, % of control (lower = inhibition) in test [5] was found to be 15.9%. Moreover, the growth, % of control in test [6] is 5.2%. In test [7], the cell viability, % of control (lower = more cytotoxic) stood at 17.7%. In test [8], this molecule had a viability (% of control) of 3.02%.

These data come from PubChem BioAssay (NCATS).
